Experimental findings from PubChem BioAssay (NCI) are described below.

This is part of a sample that, as a whole, favours compounds with a hit. Of some 83,000 tested, about 20% had one in any assay.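 Compound tested at a single concentration for 48 hours in 96-well plates; a percent growth value below 10 was scored as active.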 Values without a mark were called inactive. The source made the active and inactive calls.

The test system of the test is TK-10 renal. Nature of the test: NCI-60 one-dose screen, 48 h (100 = growth as untreated, 0 = no growth, -100 = all killed). To be noted: 10 µM unless noted. The procedure: Growth inhibition of the TK-10 human tumor cell line is measured as a screen for anti-cancer activity. Cells are grown in 96 well plates and exposed to the test compound for 48 hours. Compounds are tested at a single concentration, which is 10^-5 M for most compounds. The reported endpoint is percent growth (GI% or GIPRCNT), where numbers from 0 - 100% represent growth inhibition, and numbers from -100% - 0 represent cell death. For example, a value of 40 represents 60% growth inhibition. A value of 0 means no net growth occurred over the course of the experiment. A value of -40 indicates 40% of cells at the beginning of the experiment died by the end of the experiment. A value of -100 means all cells are dead at the end of the experiment.
NCI-60 Human Tumor Cell Lines Screen was performed using the standard one-dose NCI protocol, which is described in more detail at https://dtp.cancer.gov/discovery_development/nci-60/default.htm.
Compounds with GIPRCNT values below 10 were considered active. Activity score was based on GIPRCNT using the following formula: […]
Score is 0 for GIPRCNT values of 100 or above, 50 for GIPRCNT values of 0, and 100 for GIPRCNT values of -100.
With `Cc1cc(NS(=O)(=O)c2ccc(NC(=O)CSc3nc4ccccc4c(=O)n3-c3ccccc3)cc2)no1`, the growth is 108%.
The result for `Cc1ccc2c(n1)C(=O)C(Cl)=C(Nc1ccc(C(=O)OC(C)(C)C)cc1)C2=O` reads 83.9% [9.25 µM]; that for `O=S1SC(c2ccccc2)=NN1c1cc(F)cc(F)c1` (stereo not given), 85.8%.
The result for `COC(=O)c1cccc(NC2=C(Cl)C(=O)C(C)=C(C)C2=O)c1` reads 150%; that for `O=C(Nc1ccc(N2CCOCC2)cc1)Nc1ccc2c(ccn2C(=O)c2cccc(F)c2)c1`, 86.9%; that for `CN1CCN(c2ccc(Nc3nc(NCCCNS(=O)(=O)c4ccc(Cl)cc4)c4sccc4n3)cc2)CC1`, 9.93% (active).
Take `CN1CCN(CC#CCn2c3c(c4ccccc42)C[C@]2(C)[C@H]4CC=C5[C@@H]6CC(C)(C)CC[C@]6(C(=O)N6CCOCC6)CC[C@@]5(C)[C@]4(C)CC[C@H]2C3(C)C)CC1`: the growth is 135%.
With `CC(=C(c1ccc(OCCCN(C)C)cc1)c1ccc(OCCCN(C)C)cc1)c1ccc(Cl)cc1`, the growth was 96.5%.
For `COc1cc2oc(-c3cccc(NC(=O)[C@@H](N)C(C)C)c3)cc(=O)c2c(OC)c1OC`, the growth was 97.7%.
Take `COC(=O)c1cccc(NC2=CC(=O)C(C)=C(C)C2=O)c1`: the growth was 133%.
Consider `COc1cc(/C=N\NC(=O)c2ccc3nc(-c4ccc(Br)cc4)[nH]c3c2)cc(OC)c1OC`, for which the growth was 58.9%.
The result for `Cc1cc(=O)oc2cc(OCCCOc3ccc(/C=C/C(=O)Nc4ccc(Br)cc4)cc3)ccc12` reads 78.9%; that for `O=c1c2ccccc2cc2n1CCN=C2c1ccccc1`, 101%; that for `CN1CCN(Cc2ccc(NC(=O)c3cncc(C#Cc4cnc5ccc(O[C@@H]6CCOC6)nn45)c3)cc2C(F)(F)F)CC1`, -83.5% (active).
The result for `CCOC(=O)C(=O)Nc1ccc2c(ccn2C(=O)c2cccc(F)c2)c1` reads 97.6%.
The result for `CC(=C(c1ccc(OCCN(C)C)cc1)c1ccc(OCCN(C)C)cc1)c1ccc(Cl)cc1` reads -72.4% (active); that for `CC(C)(C)Nc1nc2c(OCCc3ccccc3)cccn2c1-c1ccc([N+](=O)[O-])cc1`, 66.5%.
On to `CCCCN1C(=O)/C(=c2\sc3n(c2=O)C2C(NN=3)N(CC)C(=O)N2CC)c2cccc(C)c21` (stereo not given), for which the growth was 82.9%.
With `CC[C@H](CC[C@@H](C)[C@H]1CC[C@H]2[C@@H]3CC(=O)C4=CC(=O)/C(=C/c5ccc([N+](=O)[O-])cc5)C[C@]4(C)[C@H]3CC[C@]12C)C(C)C`, the growth was 104%.
For `COc1ccc(C(C)=C(c2ccc(OCCN(C)C)cc2)c2ccc(OCCN(C)C)cc2)cc1`, the growth is -56.1% (active).
As to `N#C/C(=C\c1cccc2c1OCO2)C(=O)Nc1sc2c(c1C#N)CCCC2`, the growth is 120%.
As for `CCCN1C=C/C(=C\C(=O)n2ccc3ccccc32)c2ccccc21`, the growth is 105%.
Next, `Cc1csc(/N=C(N)/N=C(\N)c2cccc(Br)c2)n1`: 149%; `CNC(=O)c1cc(-n2ccc3cc(NC(=O)Nc4ccc(N5CCN(C)CC5)c(C(F)(F)F)c4)ccc32)ccn1`: 121%; `CC(C)(C)OC(=O)Nc1ccc(-c2cccc(Oc3ccc4nnc(Cl)n4n3)c2)cc1`: 71.1%.
Next, `Cc1ccc(C(=O)Nc2ccc(CNCCN3CCNCC3)c(C(F)(F)F)c2)cc1C#Cc1cnc2cccnn12`: 129%.
Take `CCCc1cc2cc(-n3nc(CC)c4c3CC(C)(C)CC4=O)cc(NC3CCC(O)CC3)c2c(=O)[nH]1` (stereo not given): the growth was 0.71% (active).
Next, `CC1=C(C)C(=O)C(Nc2ccc(C)cc2)=C(Br)C1=O`: 145%.
The result for `O=C(CSc1nc2ccccc2c(=O)n1-c1ccccc1)N/N=C/c1ccc(Oc2ccc(Cl)cc2)cc1` reads 104%; that for `CCOC(=O)c1c(N)c(C#N)cn1Cc1ccc(Cl)cc1Cl`, 69.8%.
Take `CCC1=Cc2c(OC)cccc2OC12C=Cc1c(OC)cccc1O2` (stereo not given): the growth is 101%.
`COc1ccc2c(c1)c(/C=N/Nc1ccnc3cc(Cl)ccc13)cn2C`: the growth is -79.9% (active).
Next, `O=C(CSc1nc2ccccc2c(=O)n1-c1ccccc1)N/N=C/c1ccc(Oc2ccc(Br)cc2)cc1`: 101%.
Next, `CN1CCN(Cc2ccc(NC(=O)c3cncc(C#Cc4cnc5ccc(N)nn45)c3)cc2C(F)(F)F)CC1`: 40.4%.
For the molecule `O=C(CSc1cc[n+](CCCCO)c2ccccc12)n1ccc2ccccc21`, the growth was 155%.
The result for `O=C1C(N2CCN(c3ccccc3)CC2)=C(Cl)C(=O)c2ncccc21` reads 123%; that for `Cc1csc(/N=C(N)/N=C(\N)c2cccs2)n1`, 174%.
Next, `CSc1ccc(C(=NNS(=O)(=O)c2ccc(C)cc2)c2ccc(Cl)cc2)cc1`: 104%; `CCN(CC)CCOc1ccc(C(=C(C)c2ccc(OC)cc2)c2ccc(OCCN(CC)CC)cc2)cc1`: 18.8%; `OCC(Nc1ncnc2ccc(-c3cnc4cnccn34)cc12)c1ccccc1` (stereo not given): 40%.
